The values that follow come from PubChem BioAssay (NCI).

Some test systems named below: NCI-H23 lung; NCI-H226 lung; NCI-H322M lung; HOP-62 NSCLC; NCI-H460 lung; HOP-92 NSCLC; NCI-H522 lung; A549/ATCC NSCLC; 786-0 renal; COLO 205 colon; DU-145 prostate; K-562 leukemia; MALME-3M melanoma; MDA-MB-231 breast; RXF 393 renal; SF-268 CNS; SF-295 CNS; SF-539 CNS; UACC-257 melanoma; M14 melanoma.
Common to all, as to assay: NCI-60 one-dose screen, 48 h (100 = growth as untreated, 0 = no growth, -100 = all killed)
Common to all, as to settings: 10 µM unless noted

About 83,000 compounds went through this panel and 20% of them were active in at least one assay; those are over-represented in the sample as a whole.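 How to read the values: 0–100, growth inhibition (40 = 60% inhibited); 0, no net growth; -100 to 0, cell death (-40 = 40% of starting cells died; -100 = all dead).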 A number with no mark means an inactive call. The source made the active and inactive calls. Rule for the calls: active = growth percent below 10; inactive = the rest.

As for `COc1ccc2c(c1)/C(=C/c1c(-c3cc(OC)c(OC)c(OC)c3Br)nc3sccn13)C(=O)N2`, the growth in the test with NCI-H23 lung was 101%; in the test on NCI-H226 lung, 86.1%; in the test on NCI-H322M lung, 88.9%; in the test on HOP-62 NSCLC, 59.2%; in the test on NCI-H460 lung it was 111%; in the test on HOP-92 NSCLC, 60.8%. Also, the growth is 68.1% with NCI-H522 lung; 101% in the test with A549/ATCC NSCLC; 93.4% with 786-0 renal; 117% in the test on COLO 205 colon; 114% in the test on DU-145 prostate; 76% in the test with K-562 leukemia. The growth with MALME-3M melanoma was 62.1%; with MDA-MB-231 breast, 81.4%; in the test with RXF 393 renal it was 118%; with SF-268 CNS, 116%; with SF-295 CNS, 105%; in the test on SF-539 CNS it was 95.3%. Also, the growth with UACC-257 melanoma was 110%; in the test on M14 melanoma it was 115%.
In the case of `Oc1ccc(Cl)cc1Sc1cc(Cl)ccc1O`, the growth in the test on NCI-H23 lung is 93.3%; with NCI-H226 lung, 88.4%; in the test on NCI-H322M lung it was 115%; in the test on HOP-62 NSCLC it was 98.4%; in the test with NCI-H460 lung, 107%; with HOP-92 NSCLC it was 63.6%. Further, the growth in the test on NCI-H522 lung was 81.6%; with A549/ATCC NSCLC, 95.5%; in the test with 786-0 renal it was 110%; in the test with COLO 205 colon, 105%; with DU-145 prostate, 98.9%; in the test on K-562 leukemia, 93.3%. Further, the growth with MALME-3M melanoma was 86.2%; in the test with MDA-MB-231 breast, 96.4%; with RXF 393 renal, 62%; in the test with SF-268 CNS it was 87.8%; in the test on SF-295 CNS, 108%; with SF-539 CNS, 97.6%. In addition, the growth was 94.7% in the test with UACC-257 melanoma and 95.8% in the test with M14 melanoma.
Take `COc1cc(Nc2ncccc2C(=O)Nc2nc3ccc(F)cc3s2)cc(OC)c1OC`: the growth with NCI-H23 lung was 55.8%; in the test with NCI-H226 lung, 57.2%; in the test on NCI-H322M lung, 90.8%; with HOP-62 NSCLC, 40.9%; with NCI-H460 lung, 74.1%; in the test on HOP-92 NSCLC, 45.1%. The growth in the test with NCI-H522 lung was 50.6%; with A549/ATCC NSCLC it was 65.6%; in the test on 786-0 renal it was 22.9%; in the test on COLO 205 colon, 118%; with DU-145 prostate, 90.4%; in the test with K-562 leukemia, 97%. Besides, the growth in the test with MALME-3M melanoma is 78.8%; in the test with MDA-MB-231 breast, 71.4%; in the test with RXF 393 renal it was 139%; in the test on SF-268 CNS, 90%; in the test on SF-295 CNS it was 15.6%; in the test on SF-539 CNS, 92.9%. Moreover, the values for the growth in the test on UACC-257 melanoma and with M14 melanoma were 86.4% and 19.1%, respectively.
Consider `Cc1cc2nc(-c3c(N)ncc(C#N)c3-c3ccc(Cl)cc3)[nH]c2cc1C`, for which the growth with NCI-H23 lung was 50%; in the test on NCI-H226 lung, 91.7%; in the test with NCI-H322M lung, 81.1%; in the test on HOP-62 NSCLC, 83.5%; with NCI-H460 lung it was 43.2%; with HOP-92 NSCLC, 10.6%. Moreover, the growth in the test on NCI-H522 lung is 41.2%; in the test on A549/ATCC NSCLC, 36.4%; in the test with 786-0 renal it was 75.1%; in the test on COLO 205 colon it was 67.4%; in the test with DU-145 prostate it was 31.9%; with K-562 leukemia, 62.9%. For the same compound, the growth in the test with MALME-3M melanoma is 63%; in the test on MDA-MB-231 breast it was 66.4%; in the test on RXF 393 renal, 70.9%; with SF-268 CNS, 73.4%; in the test on SF-295 CNS it was 58.3%; in the test on SF-539 CNS it was -9.94% (active). Further, the results for the growth with UACC-257 melanoma and in the test with M14 melanoma were 51.9% and 53.7%, respectively.
On to `CCc1c(C)c2cc3nc(NCc4ccccc4)oc3c(C)c2oc1=O`, for which the growth in the test on NCI-H23 lung was 69.7%; with NCI-H226 lung, 88.1%; in the test on NCI-H322M lung, 70.2%; with HOP-62 NSCLC it was 73.7%; in the test on NCI-H460 lung, 60.3%; in the test on HOP-92 NSCLC, 78.1%. Further, the growth in the test with NCI-H522 lung is 45.5%; in the test on A549/ATCC NSCLC it was 78.6%; in the test on 786-0 renal, 44.4%; in the test with COLO 205 colon, 114%; in the test on DU-145 prostate it was 82.9%; with K-562 leukemia, 89.5%. Moreover, the growth with MALME-3M melanoma is 51.9%; in the test on MDA-MB-231 breast it was 62.1%; with RXF 393 renal it was 53.9%; in the test on SF-268 CNS it was 65.9%; in the test on SF-295 CNS, 79.6%; with SF-539 CNS, 33.5%. Further, the growth was 87.6% in the test on UACC-257 melanoma and 88.3% in the test with M14 melanoma.
`O=C(Nc1cccc(-n2ccc3c(NC(=O)c4ccccc4)nccc32)c1)Nc1cc(C(F)(F)F)cc(C(F)(F)F)c1`: the growth with NCI-H23 lung was 3.76% (active); in the test on NCI-H226 lung, 26.3%; with NCI-H322M lung, 46%; in the test on HOP-62 NSCLC, 35.6%; with NCI-H460 lung, 2.99% (active); in the test on HOP-92 NSCLC, -13% (active). Moreover, the growth in the test with NCI-H522 lung was -46.5% (active); in the test with A549/ATCC NSCLC, 7.57% (active); in the test with 786-0 renal it was 13.4%; with COLO 205 colon it was -36.3% (active); with DU-145 prostate it was 1.14% (active); in the test with K-562 leukemia, 4.23% (active). Moreover, the growth was 26.2% in the test on MALME-3M melanoma; -10.5% (active) in the test on MDA-MB-231 breast; -19.4% (active) in the test with RXF 393 renal; 22.1% in the test with SF-268 CNS; -19.2% (active) in the test on SF-295 CNS; -19.3% (active) in the test on SF-539 CNS. Besides, the values for the growth with UACC-257 melanoma and with M14 melanoma were 25.2% and -43.8% (active), respectively.
In the case of `Nc1ccc(S(=O)(=O)Nc2ccnn2-c2ccccc2)cc1`, the growth was 107% in the test on NCI-H23 lung; 106% with NCI-H226 lung; 95% in the test with NCI-H322M lung; 112% in the test with HOP-62 NSCLC; 108% in the test on NCI-H460 lung; 97.9% in the test with HOP-92 NSCLC. In addition, the growth in the test on NCI-H522 lung was 101%; with A549/ATCC NSCLC it was 97.7%; in the test on 786-0 renal, 105%; in the test on COLO 205 colon, 109%; in the test on DU-145 prostate, 118%; in the test on K-562 leukemia, 89%. Further, the growth in the test on MALME-3M melanoma is 103%; in the test on MDA-MB-231 breast, 102%; with RXF 393 renal, 120%; in the test with SF-268 CNS, 107%; with SF-295 CNS it was 102%; with SF-539 CNS, 103%. Also, the growth is 103% with UACC-257 melanoma and 109% in the test on M14 melanoma.
